In PubChem BioAssay AID1851 (National Center for Advancing Translational Sciences (NCATS), 2009):
Values joined by “and” are separate entries in the source; they are usually repeats but may differ in a detail not shown here. Equal entries are not always repeated. Out of some 16,000 compounds screened, about 4,000 (25%) were called active. About 26% were inconclusive and are not listed. Calls come from the whole dose curve; as a rule, active = well fitted curve in the direction sought with a large enough effect; inconclusive = small, poorly fitted or top-dose-only effect, or effect the other way; inactive = no such curve, though single readings can be large or run the other way. Only a sample is shown. More than one record can exist for a structure, and the calls need not agree.

Molecular target: Cytochrome P450 2C9 (Homo sapiens) (UniProt P11712)
Assay: Cytochrome panel assay with activity outcomes
Conditions: recombinant CYP, pro-luciferin dealkylation, luminescence, p450-cyp2c9; series mostly up to 57.1 µM; activity, negative = inhibition: at the top concentration
% is set by controls: 0 for no effect and ±100 for the full control effect.

Sequence of Cytochrome P450 2C9 (Homo sapiens) (P11712 whole entry, looked up): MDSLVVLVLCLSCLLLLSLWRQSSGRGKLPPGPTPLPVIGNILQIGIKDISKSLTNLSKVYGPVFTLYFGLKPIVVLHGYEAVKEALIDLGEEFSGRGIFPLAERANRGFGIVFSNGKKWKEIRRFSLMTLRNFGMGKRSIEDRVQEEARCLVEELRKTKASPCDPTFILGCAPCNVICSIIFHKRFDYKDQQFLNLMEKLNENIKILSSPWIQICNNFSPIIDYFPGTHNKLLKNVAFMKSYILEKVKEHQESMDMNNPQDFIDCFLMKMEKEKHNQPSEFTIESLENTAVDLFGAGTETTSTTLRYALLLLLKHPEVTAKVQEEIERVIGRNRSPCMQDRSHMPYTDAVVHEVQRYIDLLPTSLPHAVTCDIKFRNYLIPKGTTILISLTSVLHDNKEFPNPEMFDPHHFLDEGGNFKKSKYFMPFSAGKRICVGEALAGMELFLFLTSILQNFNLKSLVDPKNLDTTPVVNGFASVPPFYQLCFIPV

Structure (SMILES)	AC50	activity, negative = inhibition
O=S(=O)(c1ccccc1S(=O)(=O)N1CCCCC1)N1CCCCC1	28.2 µM (active)	–
COC(=O)CNC(c1ccccc1Cl)c1cc(Br)ccc1NC(=O)CCN1CCOCC1 (stereo not drawn)	15.8 µM (active)	–
Cc1cnc(CNc2ccnc(-c3ccccc3C(F)(F)F)n2)cn1	–	8.33% [at 2.29 µM] (inactive)
O=C(O)C1(Nc2ccc(Cl)cc2)CCCC1	–	-21.4% [at 11.4 µM] (inactive)
CCCCSC(=S)N(C)C1CCS(=O)(=O)C1 (stereo not drawn)	17.8 µM (active)	–
C/C(CCN1CCCCc2nc(C)c(C)cc21)=N\O[C@@H](C)CN1CCCc2nc(C)c(C)cc21	–	-5.53% [at 11.4 µM] (inactive)
Cc1ccc(/C=C2\SC(=S)N(CCCC(=O)Nc3ccccn3)C2=O)cc1	5.01 µM (active)	–
O=C(CN(Cc1ccccc1Cl)C(=O)c1ccc(CN2CCOCC2)o1)NCC1CCCO1 (stereo not drawn)	–	-3.33% (inactive)
CC(C)(C)N1C(=O)[C@H]2[C@H]3[C@H](O)[C@H](O)C/C(=N/NC(=O)OCc4ccccc4)[C@H]3CC[C@@H]2C1=O	–	16% [at 11.4 µM] (inactive)
CCc1nc(SCC(=O)c2ccc(Cl)s2)c2oc3ccccc3c2n1	1.12 µM (active)	–
COc1ccc(NC(=O)c2ccc(-c3ccc(-c4noc(C)n4)cc3C)cc2)cc1N1CCN(C)CC1	inactive and 7.94 µM (active)	–
CC1(C)CC(NCc2ccc3c(c2)OCO3)CCO1 (stereo not drawn)	–	5.26% (inactive)
O=C(O)c1cc(N=Nc2ccc([N+](=O)[O-])cc2)ccc1O	–	-19.1% [at 11.4 µM] (inactive)
O=C(CCCCn1c(=S)[nH]c2ccsc2c1=O)NCc1ccco1	2.24 µM (active)	–
COc1ccc(S(=O)(=O)N2CCC(N3CCCCC3)CC2)cc1	–	-24.7% (inactive)
CCn1c(O)c(/C=C2\C=Nc3ccccc32)sc1=Nc1ccc(C)cc1	2.24 µM (active)	–
C=CC[C@@H]1C=C[C@H](O/N=C(\C)CCN2CCCc3nc(C)c(C)cc32)[C@H](CO)O1	–	3.93% [at 11.4 µM] (inactive)
COCCn1c(=O)c(-c2ccc(Cl)cc2)nc2cnc(Oc3ccccc3)nc21	7.94 µM (active)	–
Cc1cc2ccccc2c[n+]1CC(O)C[n+]1cc2ccccc2cc1C	–	8.36% [at 11.4 µM] (inactive)
Cc1cc(NC(=O)CSc2n[nH]c(-c3cccs3)n2)no1	12.6 µM (active)	–
Cc1ccc(C)c(NC(=O)C2CC3c4ccccc4C2c2ccccc23)c1 (stereo not drawn)	5.01 µM (active)	–
CN1CCC[C@@H]1CCO[C@](C)(c1ccccc1)c1ccc(Cl)cc1	–	2.58% [at 25.6 µM] (inactive)
Cn1c(=O)c2c(ncn2CN2CCN(Cn3cnc4c3c(=O)n(C)c(=O)n4C)CC2)n(C)c1=O	–	5.13% [at 11.4 µM] (inactive)
Cc1ccc(NC(=O)c2ccc(NCC3CCCO3)c([N+](=O)[O-])c2)cc1Cl (stereo not drawn)	1.12 µM (active)	–
Nc1nc(Cl)nc2c1ncn2[C@@H]1O[C@@H](COP(=O)(O)OP(=O)(O)OP(=O)(O)O)[C@@H](O)[C@H]1O	–	18.3% (inactive)
COc1cccc(CNCc2ccc(SC)cc2)c1OC	–	-20% (inactive)
O=C(O)Cn1ccnc1[N+](=O)[O-]	–	9.22% [at 11.4 µM] (inactive)

Structure (SMILES)	AC50	activity, negative = inhibition
Cc1ccc(C)c(NC(=S)N(CCc2nc3cc(C)c(C)cc3[nH]2)Cc2cccnc2)c1	3.98 µM (active)	–
Cc1ccc2nc(-c3ccccc3)cc(C(=O)NCCCn3ccnc3)c2c1	0.1 µM (active)	–
CN(C)Cc1ccccc1-c1ccc2ncnc(N(C)C)c2c1	–	9.43% [at 2.29 µM] (inactive)
COC(=O)c1sccc1NC(=O)CSc1ccccc1NS(=O)(=O)c1ccc(Cl)cc1	1.78 µM (active)	–
COC(=O)C/C=C\[C@H](C)[C@H](CO)NS(=O)(=O)c1ccc(C)cc1	–	0.902% [at 11.4 µM] (inactive)
CC(C)(C)c1ccc(OCC(=O)O)c(Cl)c1	–	-19.9% [at 11.4 µM] (inactive)
c1ccc2c(c1)ncn2-c1ccc(-c2ccnc(-c3ccncc3)n2)cc1	0.224 µM (active)	–
CCn1c(CC(=O)Nc2ccc(C)cc2)nnc1SCC(=O)NCCc1ccccc1	15.8 µM (active)	–
c1ccc(CCSc2nccn2-c2ccccc2)cc1	15.8 µM (active)	–
COc1ccccc1CNc1ncncc1-c1cccnc1	–	-1.61% [at 2.29 µM] (inactive)
COC(=O)/C=C\CCc1coc(/C=C\CNC(=O)OC)n1	–	-17.2% [at 11.4 µM] (inactive)
CC1CCCCN1c1nc(-c2ccncc2)nc2ccccc12 (stereo not drawn)	0.398 µM (active)	–
Cn1c(=O)c2[nH]c(CCS)nc2n(C)c1=O	–	10.4% [at 11.4 µM] (inactive)
CN(Cc1ccco1)c1cc(-c2ccccc2Cl)ncn1	–	-2.34% [at 2.29 µM] (inactive)
CCc1nnc(NC(=O)CCC(=O)NCc2ccccc2OC)s1	–	-7.86% (inactive)
COc1cc(N)c(Cl)cc1C(=O)OCCCN1CCCCC1	–	20.3% (inactive)
CC(C)(C)c1ccc(O)c(CN(Cc2cc(C(C)(C)C)ccc2O)C2CCCCC2)c1	–	-4.75% [at 11.4 µM] (inactive)
O=C(O)[C@@H]1C[C@@H](C(=O)O)N1	inactive	–
O=C(O)/C=C\C(=O)N1Cc2cc3ccccc3nc2C1	–	10.3% [at 11.4 µM] (inactive)
CCN1C(=O)/C(=C2\SC(=S)N(CCCOC)C2=O)c2ccccc21	0.794 µM (active)	–
C[C@@](N)(C(=O)O)c1ccc(P(=O)(O)O)cc1	–	18.4% (inactive)
CC(=O)N(O)CCCCCNC(=O)CCC(=O)N(O)CCCCCNC(=O)CCC(=O)N(O)CCCCCN	–	-3.39% [at 25.6 µM] (inactive)
CC(C)Oc1ccc2ccccc2c1C=O	10 µM (active)	–
C[C@H]1[C@H](C)OC(=O)C[C@H](O)C[C@H](O)C[C@H](O)CC[C@H](O)[C@H](O)CC(=O)C[C@H](O)[C@H](C(=O)O)[C@H](O)C[C@H](O[C@@H]2O[C@@H](C)[C@H](O)[C@@H](N)[C@@H]2O)C=CC=CC=CC=CCCC=CC=C[C@@](C)(O)[C@H]1O	–	14.1% [at 11.4 µM] (inactive)
CCOC(=O)CSC1=C(C#N)C(c2sccc2C)C(C(C)=O)=C(C)N1 (stereo not drawn)	1.78 µM (active)	–
CN1CCN(NC(=O)c2ccccc2F)CC1	–	-0.803% (inactive)
